± gives the standard deviation of the averaged measurements.
Experiments:
Assay in all cases: cell viability (% of vehicle); higher = less cytotoxic
Details in all cases: 10 µM; 72 h
HCI01 = tested on: HCI01 (cells of a triple-negative basal-like breast cancer xenograft)
HCI03 = tested on: HCI03 (cells of an ER-positive luminal breast cancer xenograft)
HCI09 = tested on: HCI09 (cells of a triple-negative luminal androgen receptor type breast cancer xenograft)
HCI11 = tested on: HCI11 (cells of an ER-positive luminal breast cancer xenograft)
HCI13 = tested on: HCI13 (cells of an ER-positive luminal breast cancer xenograft)
HCI16 = tested on: HCI16 (cells of a triple-negative basal-like breast cancer xenograft)
UCD52 = tested on: UCD52 (cells of a triple-negative basal-like breast cancer xenograft)
WHIM2 = tested on: WHIM2 (cells of a triple-negative basal-like breast cancer xenograft)
WHIM30 = tested on: WHIM30 (cells of a triple-negative basal-like breast cancer xenograft)
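Further: PDX cells carrying CMV promoter-driven luciferase, viability read as total photon flux per second by IVIS imaging following D-luciferin, vehicle control 0.1% DMSO.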

SMILES | cell viability (HCI01) | cell viability (HCI03) | cell viability (HCI09) | cell viability (HCI11) | cell viability (HCI13) | cell viability (HCI16) | cell viability (UCD52) | cell viability (WHIM2) | cell viability (WHIM30)
CC(C)(C)c1cc(NC(=O)Nc2ccc(-c3cn4c(n3)sc3cc(OCCN5CCOCC5)ccc34)cc2)no1 [Quizartinib (AC220)] | 168 ± 27 | 112 | 81.5 ± 1.3 | 111 | 94 ± 17 | 127 | 146 ± 29 | 74.2 ± 3.8 | 193 ± 34
COc1ccccc1N1CCN(CCCNc2cc(=O)n(C)c(=O)n2C)CC1.Cl [Urapidil HCl] | 96.7 ± 8.1 | 125 | 89.54 ± 0.6 | 80.2 | 93.3 ± 1.2 | 105 | 97.6 ± 7.3 | 98.8 ± 5.4 | 111 ± 3.3
CC(C)(C)N.CCCC(NC(C)C(=O)N1C(C(=O)O)CC2CCCCC21)C(=O)OCC (stereo not drawn) [Perindopril Erbumine] | 84.9 ± 13 | 101 | 95.1 ± 11 | 93.5 | 129 ± 5.6 | 108 | 72.44 ± 0.41 | 98.2 ± 1.5 | 114 ± 28
FC(F)(F)c1ccc(CNc2ccc(Cc3c[nH]c4ncc(Cl)cc34)cn2)cn1 [Pexidartinib (PLX3397)] | 100 ± 1.4 | 139 | 73.6 ± 3.9 | 91.3 | 96.9 ± 7.1 | 116 | 97.4 ± 16 | 96.5 ± 8.4 | 86 ± 11
C.CCN1CC(CCN2CCOCC2)C(c2ccccc2)(c2ccccc2)C1=O.O (stereo not drawn) [Doxapram HCl] | 102.9 ± 0.49 | 198 | 81.9 ± 14 | 101 | 91.2 ± 1.9 | 105 | 73.6 ± 5.6 | 82.8 ± 4.2 | 117 ± 11
NC(=O)NN=Cc1ccc([N+](=O)[O-])o1 [Nitrofurazone] | 125 ± 3.8 | 149 | 38.5 ± 15 | 92.3 | 159 ± 12 | 148 | 137 ± 15 | 105 ± 7.4 | 118 ± 18
N#CC(=C1SCC(c2ccc(Cl)cc2Cl)S1)n1ccnc1 (stereo not drawn) [Luliconazole] | 131 ± 29 | 108 | 73.3 ± 15 | 90.6 | 70.2 ± 5.6 | 72.4 | 88.5 ± 4.3 | 97.1 ± 3.4 | 130 ± 7.6
NNC(=O)c1ccncc1 [Isoniazid] | 97.4 ± 7.2 | 109 | 92.6 ± 10 | 87.2 | 119 ± 13 | 127 | 72.6 ± 13 | 95.6 ± 4 | 114 ± 3.3
Cc1ccnc(NS(=O)(=O)c2ccc(N)cc2)n1 [Sulfamerazine] | 100 ± 36 | 131 | 88.41 ± 0.75 | 84.2 | 103 ± 8.7 | 111 | 86.8 ± 8.5 | 75.2 ± 10 | 99.5 ± 6
CN1CCN(C2=Nc3ccccc3Oc3ccc(Cl)cc32)CC1.O=C(O)CCC(=O)O [Loxapine Succinate] | 117 ± 40 | 88.4 | 84.5 ± 17 | 84.4 | 64.9 ± 5.7 | 138 | 108 ± 6.8 | 104 ± 24 | 103 ± 6
CN1C2CCC1CC(OC(c1ccccc1)c1ccccc1)C2.CS(=O)(=O)O (stereo not drawn) [Benztropine mesylate] | 189 ± 60 | 108 | 110 ± 13 | 94 | 120 ± 14 | 125 | 80.4 ± 7.7 | 83.4 ± 12 | 141 ± 1.6
COc1cc2ncnc(Nc3ccc(F)c(Cl)c3)c2cc1OCCCN1CCOCC1 [Gefitinib (ZD1839)] | 95.6 ± 51 | 55.3 | 77.9 ± 22 | 110 | 63.3 ± 1.6 | 94.8 | 52.2 ± 1.3 | 47.8 ± 2.2 | 128.3 ± 1.1
CC(=O)N=c1sc(S(N)(=O)=O)nn1C [Methazolamide] | 103 ± 7.7 | 114 | 92.5 ± 21 | 119 | 119 ± 9.3 | 122 | 93.9 ± 16 | 94.6 ± 3.6 | 97.7 ± 1.2
CC1(C)SC2C(NC(=O)C(C(=O)[O-])c3ccccc3)C(=O)N2C1C(=O)[O-].[Na+].[Na+] (stereo not drawn) [Carbenicillin, Disodium Salt] | 93 ± 4.2 | 92.6 | 94 ± 0.98 | 103 | 86.7 ± 1.1 | 105 | 85.4 ± 3.6 | 110 ± 17 | 115 ± 2
Cl.Clc1cccc(Cl)c1NC1=NCCN1 [Clonidine HCl] | 132 ± 6.9 | 127 | 99 ± 9 | 114 | 111 ± 6.8 | 135 | 94.9 ± 3.3 | 104 ± 15 | 124.6 ± 0.22
COc1ccc(C2Sc3ccccc3N(CCN(C)C)C(=O)C2OC(C)=O)cc1.Cl (stereo not drawn) [Diltiazem HCl] | 81.5 ± 45 | 123 | 85.4 ± 4 | 88.9 | 95.5 ± 7.5 | 108 | 72.3 ± 5.6 | 93 ± 22 | 131 ± 15
CC(C)(Oc1ccc(C2CC2(Cl)Cl)cc1)C(=O)O (stereo not drawn) [Ciprofibrate] | 96 ± 14 | 126 | 94.3 ± 11 | 79.4 | 110 ± 12 | 114 | 96.2 ± 2.9 | 120 ± 3.9 | 127 ± 15
Cc1c(O)cccc1C(=O)NC(CSc1ccccc1)C(O)CN1CC2CCCCC2CC1C(=O)NC(C)(C)C (stereo not drawn) [Nelfinavir] | 117 ± 39 | 93.4 | 52.9 ± 40 | 97.2 | 89.3 ± 0.59 | 101 | 68.7 ± 4 | 89.2 ± 16 | 61.5 ± 6.5
CCN1CCN(c2cc3c(cc2F)c(=O)c(C(=O)O)cn3C2CC2)CC1 [Enrofloxacin] | 105 ± 14 | 106 | 99.9 ± 18 | 91.8 | 121 ± 8.5 | 111 | 124 ± 5.2 | 130 ± 18 | 80.5 ± 6.2
CCOC(=O)CC(=O)N1CCSC1COc1ccccc1OC (stereo not drawn) [Moguisteine] | 68.2 ± 37 | 114 | 102 ± 8.2 | 89.5 | 115 ± 9 | 127 | 83.2 ± 4.3 | 88.7 ± 22 | 131 ± 4.4
O=C(CCCN1CC=C(n2c(=O)[nH]c3ccccc32)CC1)c1ccc(F)cc1 [Droperidol] | 108 ± 23 | 106 | 84.4 ± 9.8 | 97.5 | 113 ± 20 | 107 | 93.1 ± 5.3 | 96.6 ± 20 | 100 ± 2.3

SMILES | cell viability (HCI01) | cell viability (HCI03) | cell viability (HCI09) | cell viability (HCI11) | cell viability (HCI13) | cell viability (HCI16) | cell viability (UCD52) | cell viability (WHIM2) | cell viability (WHIM30)
Cc1noc(NS(=O)(=O)c2ccc(N)cc2)c1C [Sulfisoxazole] | 89.3 ± 28 | 121 | 94.4 ± 8.1 | 86.9 | 107 ± 2.8 | 112 | 99.8 ± 3.5 | 84.1 ± 8.8 | 117 ± 1.3
CC[C@H](C)[C@@H]1NC(=O)[C@H](Cc2ccc(O)cc2)NC(=O)[C@@H](N)CSSC[C@@H](C(=O)N2CCC[C@H]2C(=O)N[C@@H](CC(C)C)C(=O)NCC(N)=O)NC(=O)[C@H](CC(N)=O)NC(=O)[C@H](CCC(N)=O)NC1=O [Oxytocin] | 116 ± 13 | 110 | 99.7 ± 2.2 | 69.2 | 134 ± 41 | 128 | 115 ± 1.7 | 126 ± 1.9 | 134 ± 8.1
CCOc1ccc(Cc2cc(C3OC(CO)C(O)C(O)C3O)ccc2Cl)cc1 (stereo not drawn) [Dapagliflozin] | 112 ± 8.7 | 113 | 89.6 ± 9.1 | 110 | 107 ± 18 | 128 | 78.8 ± 4.8 | 84 ± 6.9 | 103 ± 24
Cc1nnc(NS(=O)(=O)c2ccc(N)cc2)s1 [Sulfamethizole] | 102 ± 17 | 119 | 91.2 ± 4.5 | 87 | 89.2 ± 14 | 114 | 81.2 ± 3.9 | 91.3 ± 4.2 | 88.3 ± 5
CC(=O)O.CC(=O)O.CCC(C)CC(C)CCCCCCCCC(=O)NC1CC(O)C(NCCN)NC(=O)C2C(O)CCN2C(=O)C(C(O)CCN)NC(=O)C(C(O)C(O)c2ccc(O)cc2)NC(=O)C2CC(O)CN2C(=O)C(C(C)O)NC1=O (stereo not drawn) [Caspofungin Acetate] | 58.7 ± 28 | 115 | 84.5 ± 9.6 | 84.4 | 88 ± 5.7 | 115 | 71.4 ± 2.7 | 94.1 ± 40 | 119 ± 2.4
COc1cc2c(cc1O)CCC1C2CCC2(C)C(O)CCC12 (stereo not drawn) [2-Methoxyestradiol (2-MeOE2)] | 141 ± 8 | 110 | 94.8 ± 12 | 117 | 181 ± 10 | 121 | 95.1 ± 7.2 | 114 ± 7 | 150 ± 22
CC(C)(C(=O)O)c1ccc(C(O)CCCN2CCC(C(O)(c3ccccc3)c3ccccc3)CC2)cc1.Cl (stereo not drawn) [Fexofenadine HCl] | 127 ± 32 | 129 | 115 ± 1.6 | 96.4 | 131 ± 6.2 | 120 | 87.7 ± 9.4 | 84.5 ± 14 | 108 ± 14
Cc1c(-c2cnccn2)ssc1=S [Oltipraz] | 89.2 ± 5.2 | 113 | 88.5 ± 4 | 66.1 | 89.8 ± 8.7 | 104 | 94.8 ± 9.3 | 91 ± 14 | 72.8 ± 2.9
CCCCCCOC(=O)N=C(N)c1ccc(NCc2nc3cc(C(=O)N(CCC(=O)OCC)c4ccccn4)ccc3n2C)cc1 | 94.2 ± 9.6 | 124 | 105 ± 7.4 | 111 | 118 ± 7.9 | 107 | 91.9 ± 7.3 | 107 ± 32 | 116 ± 11
O=C(O)C1=CC(=NNc2ccc([O-])c(C(=O)[O-])c2)C=CC1=O.[Na+].[Na+] [Olsalazine Sodium] | 123 ± 2.4 | 108 | 127 ± 47 | 102 | 120 ± 30 | 88.2 | 91.8 ± 7.2 | 86.8 ± 7.9 | 112 ± 7.4
Cc1cc(NS(=O)(=O)c2ccc(N)cc2)no1 [Sulfamethoxazole] | 115 ± 29 | 127 | 107 ± 30 | 95.4 | 120 ± 1.2 | 154 | 99.6 ± 4.2 | 117.5 ± 0.64 | 196 ± 4
CC(CN(C)C)CN1c2ccccc2CCc2ccccc21.O=C(O)/C=C\C(=O)O (stereo not drawn) [Trimipramine (maleate)] | 99.2 ± 13 | 101 | 91.6 ± 9.4 | 69 | 92.2 ± 2.7 | 105 | 86.9 ± 1.5 | 77.6 ± 15 | 93.3 ± 1.9
COc1cc(C2c3cc4c(cc3C(OC3OC5COC(c6cccs6)OC5C(O)C3O)C3COC(=O)C23)OCO4)cc(OC)c1O (stereo not drawn) [Teniposide] | 104 ± 2.6 | 112 | 105 ± 36 | 111 | 134 ± 40 | 118 | 111 ± 1.8 | 87.3 ± 23 | 96.6 ± 4.3
CCn1cc(C(=O)O)c(=O)c2cc(F)c(N3CCNC(C)C3)c(F)c21.Cl (stereo not drawn) [Lomefloxacin HCl] | 97.5 ± 19 | 95.2 | 94.5 ± 7.8 | 96.1 | 76 ± 14 | 107 | 91.5 ± 2.9 | 83.75 ± 0.15 | 150 ± 10
Nc1ccc(S(N)(=O)=O)cc1 [Sulfanilamide] | 106 ± 25 | 127 | 97.7 ± 18 | 83.1 | 164 ± 9.1 | 120 | 94.6 ± 8.7 | 105 ± 7.5 | 140 ± 13
O=C1Nc2ccc(Cl)cc2C(C#CC2CC2)(C(F)(F)F)O1 (stereo not drawn) [Efavirenz] | 114 ± 16 | 85.9 | 68.9 ± 7.4 | 99.8 | 82.9 ± 7.3 | 108 | 69.5 ± 1.9 | 69.6 ± 46 | 82.3 ± 17
CC(C)(OCc1nn(Cc2ccccc2)c2ccccc12)C(=O)O [Bindarit] | 86.5 ± 68 | 133 | 95.7 ± 2.3 | 86.6 | 136 ± 0.14 | 117 | 83.1 ± 3.1 | 110 ± 19 | 149 ± 27
CC1C(=O)OC2CC34C5CC(C(C)(C)C)C36C(OC(=O)C6O)OC4(C(=O)O5)C21O (stereo not drawn) [Ginkgolide A] | 98.9 ± 14 | 112 | 97.3 ± 6.1 | 96.5 | 114 ± 6 | 116 | 91.6 ± 10 | 101 ± 12 | 91.5 ± 9.4
CNC(=O)C(NC(=O)C(CC(C)C)C(O)C(=O)NO)C(C)(C)C (stereo not drawn) [Marimastat] | 138 ± 9.7 | 111 | 78.3 ± 3 | 118 | 72.6 ± 8.9 | 127 | 101 ± 16 | 105 ± 10 | 117 ± 13
Cl.NCCc1ccc(O)c(O)c1 [Dopamine HCl] | 112 ± 25 | 103 | 113 ± 37 | 84.4 | 59 ± 2.7 | 125 | 93.6 ± 0.5 | 56 ± 2.1 | 128 ± 6.4
CN(C)CCC=C1c2ccccc2COc2ccc(CC(=O)O)cc21.Cl [Olopatadine HCl] | 122 ± 18 | 130 | 101 ± 9.1 | 97.6 | 182 ± 38 | 99.1 | 81.6 ± 14 | 87.1 ± 13 | 108 ± 4.9

Source: the supplement of paper PMC6992640
